Assay outcomes from PubChem.
Bim-Bcl-B – human Bim-Bcl-B interaction inhibition; Q9HD36; bead-based flow cytometry, Bim peptide-Bcl-B binding; inhibition, % at 10 µM; 190,000 tested, 0.073% active;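 further: 0% = tracer peptide without compound and 100% = reference inhibitor peptide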
Bcl-2 Bim block – disrupts Bim peptide binding to human Bcl-2. P10415. Bead-based flow cytometry, Bim peptide-Bcl-2 binding. inhibition, % at 10 µM. 190,000 tested, 0.06% active; in the data active means inhibition above about 40%;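 further: 0% = no compound wells with probe peptide and 100% = reference peptide inhibitor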
Bcl-W Bim block – disrupts Bim peptide binding to human Bcl-W; Q92843; bead-based flow cytometry; inhibition, % at 10 µM; 190,000 tested, 0.02% active;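 further: 0% = bound tracer without compound and 100% = peptide blocker; higher means less fluorescent Bim peptide bound to Bcl-W beads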
Bcl-XL Bim block – disrupts Bim peptide binding to human Bcl-XL; Q07817; bead flow cytometry, fluorescence; inhibition, % at 10 µM; 190,000 tested, 0.04% active
Target sequence (Q07817 whole entry, looked up): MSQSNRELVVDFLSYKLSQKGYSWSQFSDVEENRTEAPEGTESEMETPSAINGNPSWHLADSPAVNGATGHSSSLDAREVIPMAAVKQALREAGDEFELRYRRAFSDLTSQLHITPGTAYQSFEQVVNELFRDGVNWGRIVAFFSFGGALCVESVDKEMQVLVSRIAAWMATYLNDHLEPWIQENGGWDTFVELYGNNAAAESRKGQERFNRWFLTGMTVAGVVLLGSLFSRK
Bim-Bfl-1 – disrupts Bim binding to human Bfl-1. inhibition, % at 10 µM. 190,000 tested, 0.12% active. Bead-based flow cytometry, Bim-Bfl-1 binding inhibition;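 further: 0% = wells without compound plus tracer and 100% = blocker peptide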
Numbers without * were called inactive. An excerpt weighted towards active compounds, which were near 0.2% of everything screened. Unless noted, no stated cut-off is given here; in the data, active means inhibition above about 40%.

SMILES	Bim-Bcl-B	Bcl-2 Bim block	Bcl-W Bim block	Bcl-XL Bim block	Bim-Bfl-1
CN(C)c1ccc(C=C2C(=O)NC(=O)NC2=O)cc1[N+](=O)[O-]	7	13	16	5	48*
CC(=NCCN1CCOCC1)c1c(O)n(-c2ccccc2C)c(=O)[nH]c1=O	0	2	-2	-3	-2
CN(C)c1ccc(C=C2C(=O)NC(=S)NC2=O)cc1[N+](=O)[O-]	-4	1	-3	0	0
CC1=NN(c2ccccc2)C(=O)C1/C=C1\C(=O)NC(=O)N(c2ccc(C)c(C)c2)C1=O (configuration not stated)	-3	-5	1	7	-5
O=C1NC(=O)C(=Cc2ccc(-c3cc(Cl)ccc3[N+](=O)[O-])o2)C(=O)N1	3	9	8	-2	45*
CN1CCN(c2ccc(N)cc2)CC1	61*	10	23	19	15
